The panel holds about 83,000 compounds, 20% with a hit somewhere; the sample as a whole holds those more often.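 Each cell line was grown in a 96-well plate and treated with one concentration of compound for 48 hours. Values below 10 were considered active.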 Values without a mark were called inactive. Activity calls are given as the source filed them.

In the assay the test system is IGROV1 ovarian. Kind of assay: NCI-60 one-dose screen, 48 h (100 = growth as untreated, 0 = no growth, -100 = all killed). Particulars: 10 µM. On the procedure:
Growth inhibition of the IGROV1 human tumor cell line is measured as a screen for anti-cancer activity. Cells are grown in 96 well plates and exposed to the test compound for 48 hours. Compounds are tested at a single concentration, which is 10^-5 M for most compounds. The reported endpoint is percent growth (GI% or GIPRCNT), where numbers from 0 - 100% represent growth inhibition, and numbers from -100% - 0 represent cell death. For example, a value of 40 represents 60% growth inhibition. A value of 0 means no net growth occurred over the course of the experiment. A value of -40 indicates 40% of cells at the beginning of the experiment died by the end of the experiment. A value of -100 means all cells are dead at the end of the experiment.
NCI-60 Human Tumor Cell Lines Screen was performed using the standard one-dose NCI protocol, which is described in more detail at https://dtp.cancer.gov/discovery_development/nci-60/default.htm.
Compounds with GIPRCNT values below 10 were considered active. Activity score was based on GIPRCNT using the following formula: […]
Score is 0 for GIPRCNT values of 100 or above, 50 for GIPRCNT values of 0, and 100 for GIPRCNT values of -100.
On to `O=C(Nc1ccc(S(=O)(=O)F)cc1)Oc1ccccc1`, for which the growth was 99.1%.
Consider `[Br][Pb]([c]1ccccc1)([c]1ccccc1)[c]1ccccc1`, for which the growth is -50.9% (active).
Next, `COc1ccc(C(=O)c2ccc([As]=O)cc2)cc1` (stereo not given): -29.3% (active); `CCCCOC(=O)c1ccccc1C(=O)O.CCCCOC(=O)c1ccccc1C(=O)O.[Cu+2]`: 122%.
Next, `[N-]=[N+]=NC(C(=O)O)c1ccccc1` (stereo not given): 98%; `Cc1nnc([S-])s1.[Au+].c1ccc([PH+](c2ccccc2)c2ccccc2)cc1`: -25.4% (active); `C[C@]12C[C@H](O)[C@H]3[C@@H](CCC4=CC(=O)CC[C@@]43C)[C@@H]1CC[C@@H]2O`: 105%.
In the case of `Nc1ccc([N+](=O)[O-])c2c1Oc1ccccc1O2`, the growth was 28%.
Under `COc1cc(NCCCCCN=C(N)N)c2ncccc2c1` stands 23.6%; under `CCCCCCCCCCCCOc1ccc(C(=O)Oc2ccc(CSP3(=O)OCC4OC(n5cnc6c(N)ncnc65)C(F)C4OP(=O)(O)OCC4OC(n5ccc(=O)[nH]c5=O)C(F)C4O3)cc2)cc1` (stereo not given), 97%.
As to `CC(CC(C#N)(c1ccccc1)c1ccccc1)N1CCOCC1` (stereo not given), the growth is 102%.
For `C[C@]12CCC(=O)CC1CC[C@@H]1C2CC[C@@]2(C)C1CC[C@@H]2OC(=O)CC[Se][Se]CCC(=O)O[C@H]1CCC2[C@@H]3CCC4CC(=O)CC[C@]4(C)C3CC[C@@]21C` (stereo not given in full), the growth was 97.3%.
Next, `CO[C@@H]([CH2][Hg][S]C#N)[C@@H]([CH2][Hg][S]C#N)OC`: 63.9%; `COc1ccc(C2=NN(c3ccccc3)C(c3sc(N(CCCl)CCCl)nc3Cl)C2)cc1` (stereo not given): 121%.
With `OC1(c2ccc(Cl)cc2Cl)c2ccccc2C2=NCCN21` (stereo not given), the growth is 78.9%.
Next, `O=S(=O)(F)c1ncnc2nc[nH]c12`: 103%; `CC(C)(C)[Si](C)(C)OC1[C@@H](O[Si](C)(C)C(C)(C)C)[C@@H](CNC(=O)NC(=O)CF)O[C@H]1n1cnc2c(NC(=O)Nc3ccccc3)ncnc21` (stereo not given in full): 72.9%; `CC(=O)O[C@@H]1C2=C(C)C3(CC3)[C@@](C)(O)C(=O)C2=C[C@@]1(C)CO`: 3.81% (active).
Next, `CC1(C)N=C(N)N=C(N)N1c1ccc(OCCCCOc2ccc(S(=O)(=O)F)cc2)c(Cl)c1`: 33.1%; `COc1cc2c(cc1OC)CN(C)C(C)C2` (stereo not given): 111%; `CCC(C)/C=C(C)/C=C/C(=O)c1c(O)c(-c2ccc(O)cc2)c[nH]c1=O` (stereo not given): 40.7%.
Under `O=[N+]([O-])c1ccc(F)c([N+](=O)[O-])c1F` stands 105%.
For the compound `CCOc1ccc(C(O)CN(C)Cc2ccccc2)cc1Cl` (stereo not given), the growth is 106%.
On to `CCC1([N+](=O)[O-])COP(=O)(NCc2cccnc2)OC1` (stereo not given), for which the growth was 118%.
Consider `S=P(N1CCCCCC1)(N1CC1)N1CC1`, for which the growth is 90.1%.
Next, `CNC(=O)Oc1cccc(OC)c1`: 118%; `ClCCN(CCCl)c1ccc(/C=C\c2ccnc3ccccc23)cc1`: 81.6%.
Next, `C[C@]12CCc3sc(-c4ccc(Cl)cc4)nc3C1=CC[C@@H]1[C@@H]2CC[C@]2(C)C(=O)CC[C@@H]12`: 92.5%.
Under `CC(=O)Nc1ccc(Cc2ccc(NC(C)=O)cc2)cc1` stands 116%; under `NC(=O)C(Cl)Cl`, 102%.
Turning to `N#Cc1ncc(/N=C/c2ccc(N(CCCl)CCCl)cc2)s1`, the growth was 90%.
Turning to `CCOC(=O)c1cnc(SCc2ccc(Cl)c(Cl)c2)nc1N1CC1`, the growth was 33.7%.
Consider `Cc1ccc(C(=O)C2CN(C)CCC2(O)c2ccc(C)cc2)cc1` (stereo not given), for which the growth is 124%.
As to `O=C(/C=C/c1ccccc1)N[C@@H](CO)Cc1cnc[nH]1`, the growth is 92.9%.
In the case of `C[C@@H]1CC[C@@H]2[C@@H]1[C@H](OC(=O)/C=C/C1CCCCC1)[C@]1(C3CCCCC3)C[C@@H](OC(=O)CO)[C@@]2(C)O1`, the growth was 75.7%.
For the compound `COc1cc(C2CC(=O)Nc3nc(N)[se]c32)cc(OC)c1OC` (stereo not given), the growth is 62%.
`CC(C)(O)/C=C/C(=O)[C@](C)(O)[C@H]1[C@H](O)C[C@@]2(C)[C@@H]3CC=C4[C@@H](C=C(O)C(=O)C4(C)C)[C@]3(C)C(=O)C[C@]12C`: the growth is -70.3% (active).
Next, `NS(=O)(=O)c1nc[nH]c1[N+](=O)[O-]`: 115%; `CC(N)Cc1ccc(O)cc1` (stereo not given): 111%; `Oc1ccc(O)c2c1C1(Cl)C(Cl)=C(Cl)C2(Cl)C1(Cl)Cl`: 38.3%.

For the origin of these results see PubChem BioAssay (NCI).
